# Source: the supplement of paper PMC10849652
# The full data set covers some 7,900 targets. This sample favours those with a hit. About 0.6% of all pairs of compound and target were hits. Unmarked numbers belong to inactive results.
# Compound: CC1=C(C=C(C=C1)NC(=O)C2=CC(=CC=C2)C(C)(C)C#N)NC3=CC4=C(C=C3)N=CN(C4=O)C
# Experiment: log2 fold change, soluble protein after heating vs DMSO (PISA); higher = thermal stabilisation; K562 cells, 10 uM, 30 min; active = over 0.2 and 3.5 SD of the protein, either way, in both replicates (recomputed)
# Method in brief: (§1)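 Quantification of soluble protein used TMTpro 16plex LC-MS/MS, with channel sums equalised. Samples were the supernatant after 21,000xg for 90 min of pooled aliquots from K562 cells (2×10^6 cells/mL) treated with 10 μM compound for 30 min, heated for 3 min over 48°C-58°C, and extracted in PBS with 0.5% NP-40 at 4°C. Values, from duplicates, describe thermal stability against control samples on a log2 fold-change scale.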
# Sequence of UniProt O43164 (O43164 whole entry, looked up): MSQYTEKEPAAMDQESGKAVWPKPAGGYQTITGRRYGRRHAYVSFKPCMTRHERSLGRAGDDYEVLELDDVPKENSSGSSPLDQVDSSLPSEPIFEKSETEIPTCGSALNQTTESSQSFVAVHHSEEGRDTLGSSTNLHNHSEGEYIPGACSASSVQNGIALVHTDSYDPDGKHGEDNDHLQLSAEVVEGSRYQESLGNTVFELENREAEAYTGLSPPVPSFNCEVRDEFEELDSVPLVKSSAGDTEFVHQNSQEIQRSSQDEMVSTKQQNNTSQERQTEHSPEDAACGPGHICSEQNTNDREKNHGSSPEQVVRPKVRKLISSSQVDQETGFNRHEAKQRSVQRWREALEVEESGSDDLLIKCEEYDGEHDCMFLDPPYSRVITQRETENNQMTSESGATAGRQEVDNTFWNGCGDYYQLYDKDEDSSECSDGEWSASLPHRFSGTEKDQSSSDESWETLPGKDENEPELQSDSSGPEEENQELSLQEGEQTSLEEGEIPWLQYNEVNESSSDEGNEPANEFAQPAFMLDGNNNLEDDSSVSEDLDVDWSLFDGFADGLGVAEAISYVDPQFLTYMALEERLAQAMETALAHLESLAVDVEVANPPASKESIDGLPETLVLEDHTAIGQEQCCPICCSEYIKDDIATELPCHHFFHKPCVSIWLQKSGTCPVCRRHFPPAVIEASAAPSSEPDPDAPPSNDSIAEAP
# Sequence of UniProt O95613 (O95613 whole entry, looked up): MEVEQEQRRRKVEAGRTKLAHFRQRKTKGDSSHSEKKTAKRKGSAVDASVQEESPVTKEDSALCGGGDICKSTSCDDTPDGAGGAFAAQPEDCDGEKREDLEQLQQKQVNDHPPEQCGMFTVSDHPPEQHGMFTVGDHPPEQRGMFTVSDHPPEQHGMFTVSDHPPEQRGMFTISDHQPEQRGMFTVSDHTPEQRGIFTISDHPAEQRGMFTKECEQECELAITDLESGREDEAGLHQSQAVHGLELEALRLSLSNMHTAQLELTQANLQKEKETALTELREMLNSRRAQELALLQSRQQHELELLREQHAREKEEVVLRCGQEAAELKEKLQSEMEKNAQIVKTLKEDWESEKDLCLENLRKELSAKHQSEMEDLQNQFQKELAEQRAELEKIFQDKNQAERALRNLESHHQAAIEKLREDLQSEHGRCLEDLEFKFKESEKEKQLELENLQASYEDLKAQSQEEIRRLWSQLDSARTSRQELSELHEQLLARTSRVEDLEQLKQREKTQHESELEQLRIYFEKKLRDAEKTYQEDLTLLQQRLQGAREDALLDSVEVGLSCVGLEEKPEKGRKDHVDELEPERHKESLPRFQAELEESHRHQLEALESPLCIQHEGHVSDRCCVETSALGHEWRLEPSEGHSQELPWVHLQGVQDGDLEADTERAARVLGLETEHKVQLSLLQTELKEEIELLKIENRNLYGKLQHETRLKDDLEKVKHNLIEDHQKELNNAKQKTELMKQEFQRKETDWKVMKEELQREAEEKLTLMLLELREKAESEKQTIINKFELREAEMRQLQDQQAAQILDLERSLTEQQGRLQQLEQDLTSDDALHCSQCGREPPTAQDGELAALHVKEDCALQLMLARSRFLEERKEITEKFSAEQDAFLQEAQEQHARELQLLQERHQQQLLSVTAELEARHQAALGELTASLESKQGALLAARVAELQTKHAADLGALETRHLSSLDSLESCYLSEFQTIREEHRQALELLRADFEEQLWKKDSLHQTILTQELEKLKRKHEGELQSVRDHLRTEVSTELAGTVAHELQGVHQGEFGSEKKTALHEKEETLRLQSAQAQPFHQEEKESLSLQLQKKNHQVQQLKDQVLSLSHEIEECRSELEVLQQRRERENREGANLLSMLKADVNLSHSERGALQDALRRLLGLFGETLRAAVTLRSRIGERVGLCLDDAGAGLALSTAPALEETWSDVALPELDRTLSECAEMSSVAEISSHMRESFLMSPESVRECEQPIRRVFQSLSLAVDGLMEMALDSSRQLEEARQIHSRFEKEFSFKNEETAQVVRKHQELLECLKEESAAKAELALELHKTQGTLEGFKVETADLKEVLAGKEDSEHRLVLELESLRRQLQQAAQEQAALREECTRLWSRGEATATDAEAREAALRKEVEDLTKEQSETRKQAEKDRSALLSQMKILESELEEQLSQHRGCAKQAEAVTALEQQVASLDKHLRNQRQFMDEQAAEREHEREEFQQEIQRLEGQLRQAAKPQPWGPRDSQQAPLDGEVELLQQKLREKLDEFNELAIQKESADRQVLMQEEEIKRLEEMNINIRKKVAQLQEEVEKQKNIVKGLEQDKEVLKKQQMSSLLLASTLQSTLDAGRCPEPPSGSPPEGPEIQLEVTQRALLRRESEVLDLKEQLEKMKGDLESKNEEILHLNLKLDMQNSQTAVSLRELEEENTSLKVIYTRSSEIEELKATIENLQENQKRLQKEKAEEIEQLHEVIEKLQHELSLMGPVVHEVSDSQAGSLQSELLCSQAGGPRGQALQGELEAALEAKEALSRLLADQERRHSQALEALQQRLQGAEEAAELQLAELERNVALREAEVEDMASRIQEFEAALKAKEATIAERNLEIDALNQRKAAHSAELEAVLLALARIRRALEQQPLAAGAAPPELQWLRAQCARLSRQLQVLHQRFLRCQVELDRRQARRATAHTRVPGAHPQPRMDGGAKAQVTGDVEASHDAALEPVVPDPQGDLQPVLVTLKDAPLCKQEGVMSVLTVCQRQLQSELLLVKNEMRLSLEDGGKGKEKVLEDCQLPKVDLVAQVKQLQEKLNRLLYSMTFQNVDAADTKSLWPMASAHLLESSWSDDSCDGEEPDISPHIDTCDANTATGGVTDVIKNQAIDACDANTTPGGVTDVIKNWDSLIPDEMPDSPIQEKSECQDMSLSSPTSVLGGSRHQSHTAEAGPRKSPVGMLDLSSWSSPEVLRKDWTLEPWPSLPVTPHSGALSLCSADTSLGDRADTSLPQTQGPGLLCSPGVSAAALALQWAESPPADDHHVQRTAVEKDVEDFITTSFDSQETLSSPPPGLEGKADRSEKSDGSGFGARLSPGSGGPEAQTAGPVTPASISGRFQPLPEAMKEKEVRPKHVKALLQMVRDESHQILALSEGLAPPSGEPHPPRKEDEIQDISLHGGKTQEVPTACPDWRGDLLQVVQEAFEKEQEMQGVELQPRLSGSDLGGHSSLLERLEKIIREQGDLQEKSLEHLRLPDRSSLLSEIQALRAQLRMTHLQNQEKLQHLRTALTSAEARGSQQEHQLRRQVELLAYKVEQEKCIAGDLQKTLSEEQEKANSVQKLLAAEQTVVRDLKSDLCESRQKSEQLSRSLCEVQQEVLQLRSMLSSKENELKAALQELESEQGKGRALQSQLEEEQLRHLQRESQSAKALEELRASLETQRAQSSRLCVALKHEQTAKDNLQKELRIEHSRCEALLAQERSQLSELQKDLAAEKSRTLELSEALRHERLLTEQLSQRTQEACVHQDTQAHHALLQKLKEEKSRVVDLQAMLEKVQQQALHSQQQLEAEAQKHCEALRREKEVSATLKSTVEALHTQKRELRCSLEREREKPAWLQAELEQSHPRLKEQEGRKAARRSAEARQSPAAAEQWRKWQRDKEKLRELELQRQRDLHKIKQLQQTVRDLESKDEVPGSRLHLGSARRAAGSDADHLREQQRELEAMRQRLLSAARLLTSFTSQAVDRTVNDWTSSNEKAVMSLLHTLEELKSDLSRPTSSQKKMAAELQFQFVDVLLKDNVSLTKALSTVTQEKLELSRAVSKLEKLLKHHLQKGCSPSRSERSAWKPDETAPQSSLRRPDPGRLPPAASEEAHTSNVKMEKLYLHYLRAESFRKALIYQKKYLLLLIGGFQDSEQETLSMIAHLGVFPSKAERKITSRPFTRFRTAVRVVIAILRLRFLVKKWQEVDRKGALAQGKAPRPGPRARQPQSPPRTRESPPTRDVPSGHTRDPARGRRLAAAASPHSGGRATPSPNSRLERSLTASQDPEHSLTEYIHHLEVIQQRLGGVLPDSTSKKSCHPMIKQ
# Sequence of UniProt Q9H814 (Q9H814 whole entry, looked up): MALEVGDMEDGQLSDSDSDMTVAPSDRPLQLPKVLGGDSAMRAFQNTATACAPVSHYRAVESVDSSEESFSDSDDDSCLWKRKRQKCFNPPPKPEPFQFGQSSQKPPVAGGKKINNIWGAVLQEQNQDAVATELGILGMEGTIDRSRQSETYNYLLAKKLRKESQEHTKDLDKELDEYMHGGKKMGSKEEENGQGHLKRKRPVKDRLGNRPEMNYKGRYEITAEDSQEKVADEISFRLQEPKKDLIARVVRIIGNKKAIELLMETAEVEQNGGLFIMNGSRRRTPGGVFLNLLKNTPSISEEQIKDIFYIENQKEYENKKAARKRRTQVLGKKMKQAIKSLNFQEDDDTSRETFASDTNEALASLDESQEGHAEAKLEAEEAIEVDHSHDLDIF
# Sequence of UniProt P78356 (P78356 whole entry, looked up): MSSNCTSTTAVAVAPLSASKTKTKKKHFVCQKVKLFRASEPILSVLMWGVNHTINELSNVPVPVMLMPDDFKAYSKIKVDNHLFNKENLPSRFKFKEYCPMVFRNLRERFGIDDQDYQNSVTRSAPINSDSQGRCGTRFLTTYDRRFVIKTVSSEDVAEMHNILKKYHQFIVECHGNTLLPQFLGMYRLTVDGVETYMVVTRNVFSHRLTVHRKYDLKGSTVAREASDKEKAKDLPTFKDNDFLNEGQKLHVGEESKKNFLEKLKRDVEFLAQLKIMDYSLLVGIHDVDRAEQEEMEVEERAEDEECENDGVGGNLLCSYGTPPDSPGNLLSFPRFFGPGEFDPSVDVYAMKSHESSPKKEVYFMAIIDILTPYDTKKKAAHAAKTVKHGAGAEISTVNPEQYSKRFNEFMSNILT
# Sequence of UniProt Q9UKL6 (Q9UKL6 whole entry, looked up): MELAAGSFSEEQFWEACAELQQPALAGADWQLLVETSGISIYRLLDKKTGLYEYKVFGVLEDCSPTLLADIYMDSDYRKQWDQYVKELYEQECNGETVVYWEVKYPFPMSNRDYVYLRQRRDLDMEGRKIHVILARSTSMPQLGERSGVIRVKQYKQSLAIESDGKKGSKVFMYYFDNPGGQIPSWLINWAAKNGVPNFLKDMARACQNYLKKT
row,Target,log2 fold change
1,PRPF40A (UniProt O75400),0.016
2,PHAX (UniProt Q9H814),-0.019
3,PDPK1 (UniProt O15530),-0.026
4,PDE4DIP isoform 4 (UniProt Q5VU43),-0.027
5,PIR (UniProt O00625),-0.063
6,PSMC2 (UniProt P35998),0.011
7,PEX16 isoform 2 (UniProt Q9Y5Y5),0.017
8,PLEKHM2 (UniProt Q8IWE5),0.064
9,PRIM1 (UniProt P49642),0.02
10,PRPF31 (UniProt Q8WWY3),0.021
11,PCNT (UniProt O95613),-0.104
12,PTGR2 (UniProt Q8N8N7),-0.022
13,PSMC5 (UniProt P62195),0.014
14,PRKCA (UniProt P17252),-0.014
15,PRMT3 (UniProt O60678),0.016
16,PARN (UniProt O95453),-0.038
17,PRKAA1 isoform 2 (UniProt Q13131),-0.029
18,PJA2 (UniProt O43164),-0.059
19,PRPF3 (UniProt O43395),0.05

row,Target,log2 fold change
1,PITRM1 isoform 2 (UniProt Q5JRX3),0.21
2,PLA2G15 (UniProt Q8NCC3),0.04
3,PIP4K2B (UniProt P78356),-0.055
4,PDE2A (UniProt O00408),-0.041
5,PIP4P2 (UniProt Q8N4L2),0.107
6,PRKCD (UniProt Q05655),-0.015
7,PLCB3 (UniProt Q01970),0.033
8,POLR2B (UniProt P30876),0.009
9,PPIL4 (UniProt Q8WUA2),0.006
10,PCTP (UniProt Q9UKL6),-0.007
11,PDE12 (UniProt Q6L8Q7),0.049
12,PPP1R12A (UniProt O14974),-0.012
13,PIP4P1 isoform 2 (UniProt Q86T03),-0.018
14,PDS5B (UniProt Q9NTI5),-0.088
15,PTGES3 (UniProt Q15185),0.039
16,PLBD2 (UniProt Q8NHP8),-0.053
17,PRKAR1B (UniProt P31321),0.102
18,PSMD2 (UniProt Q13200),0.005

# Compound: CC1=C(C=C(C=C1)NC(=O)C2=CC(=CC=C2)N(C)C)NC(=O)C3=CC=C(C=C3)O
# Experiment: as above
# Method in brief: as §1
row,Target,log2 fold change
1,PRPF40A (UniProt O75400),0
2,PHAX (UniProt Q9H814),0.013
3,PDPK1 (UniProt O15530),-0.055
4,PDE4DIP isoform 4 (UniProt Q5VU43),-0.049
5,PIR (UniProt O00625),0.325 (active)
6,PSMC2 (UniProt P35998),0.02
7,PEX16 isoform 2 (UniProt Q9Y5Y5),0.038
8,PLEKHM2 (UniProt Q8IWE5),0.035
9,PRIM1 (UniProt P49642),-0.083
10,PRPF31 (UniProt Q8WWY3),-0.12
11,PCNT (UniProt O95613),0.068
12,PTGR2 (UniProt Q8N8N7),-0.058
13,PSMC5 (UniProt P62195),0.011
14,PRKCA (UniProt P17252),-0.068
15,PRMT3 (UniProt O60678),-0.025
16,PARN (UniProt O95453),-0.004
17,PRKAA1 isoform 2 (UniProt Q13131),0.001
18,PJA2 (UniProt O43164),0.019
19,PRPF3 (UniProt O43395),-0.025

row,Target,log2 fold change
1,PITRM1 isoform 2 (UniProt Q5JRX3),-0.064
2,PLA2G15 (UniProt Q8NCC3),-0.013
3,PIP4K2B (UniProt P78356),-0.048
4,PDE2A (UniProt O00408),0.007
5,PIP4P2 (UniProt Q8N4L2),-0.03
6,PRKCD (UniProt Q05655),-0.025
7,PLCB3 (UniProt Q01970),-0.04
8,POLR2B (UniProt P30876),-0.044
9,PPIL4 (UniProt Q8WUA2),-0.02
10,PCTP (UniProt Q9UKL6),0.004
11,PDE12 (UniProt Q6L8Q7),0.006
12,PPP1R12A (UniProt O14974),-0.036
13,PIP4P1 isoform 2 (UniProt Q86T03),-0.001
14,PDS5B (UniProt Q9NTI5),0.086
15,PTGES3 (UniProt Q15185),-0.073
16,PLBD2 (UniProt Q8NHP8),0.058
17,PRKAR1B (UniProt P31321),-0.019
18,PSMD2 (UniProt Q13200),0.012
